According to PubChem BioAssay (NCI):
This is part of a sample that, as a whole, favours compounds with a hit. Of some 83,000 tested, about 20% had one in any assay.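 Cells were grown in 96-well plates and exposed to the test compound at a single concentration for 48 hours; results are reported as percent growth, with values below 10 considered active.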 Values without a mark were called inactive. Activity calls are given as the source filed them.

Columns and labels:
Assay in all cases: NCI-60 one-dose screen, 48 h (100 = growth as untreated, 0 = no growth, -100 = all killed)
Settings in all cases: 10 µM unless noted
T-47D breast = system: T-47D breast
BT-549 breast = system: BT-549 breast
MDA-MB-435 melanoma = system: MDA-MB-435 melanoma
SW-620 colon = system: SW-620 colon
MCF7 breast = system: MCF7 breast
HCT-116 colon = system: HCT-116 colon
HCC-2998 colon = system: HCC-2998 colon
KM12 colon = system: KM12 colon

Row | Compound | growth (T-47D breast) | growth (BT-549 breast) | growth (MDA-MB-435 melanoma) | growth (SW-620 colon) | growth (MCF7 breast) | growth (HCT-116 colon) | growth (HCC-2998 colon) | growth (KM12 colon)
1 | CCNCCCn1c2c(c3ccc([N+](=O)[O-])cc3c1=O)C(=O)c1cc(OC)cnc1-2 | -12.9% (active) | -16.2% (active) | -54.4% (active) | -27% (active) | -3.1% (active) | -69.8% (active) | -8.05% (active) | -3.89% (active)
2 | C=C(C)[C@@H]1CC[C@]2(C(=O)O)CC[C@]3(C)[C@H](CC[C@@H]4[C@@]5(C)C/C(=C/c6cccc(I)c6)C(=O)C(C)(C)[C@@H]5CC[C@]43C)[C@@H]12 | 4.75% (active) | 35.3% | 32.1% | 17.9% | 19.6% | 5.1% (active) | 28.8% | 15.1%
3 | COc1cccc(-c2nn(-c3ccccc3)cc2-c2ccnc(NCCCNS(=O)(=O)c3cccc(F)c3)c2)c1 | -1.01% (active) | 24.3% | 22.4% | 39.9% | 16% | 18.4% | 11.7% | 24.5%
4 | Nc1c2c(nc3ccc(Cl)cc13)CC(c1ccc(O)cc1)CC2=O (stereo not given) | 54.8% | 53.3% | -38.5% (active) | 33.8% | 25.1% | 26.2% | 77.9% | 26.7%
5 | COC(=O)[C@]12CC[C@@H](C(/C=C/c3cccnc3)=N/O)[C@@H]1[C@H]1CC[C@@H]3[C@@]4(C)CC(=C/c5cccnc5)/C(=N/O)C(C)(C)[C@@H]4CC[C@@]3(C)[C@]1(C)CC2 | 27.3% | 22.8% | 36.2% | 45.5% | 25.6% | 18.9% | 45.9% | 37.7%
6 | CCN(CC)CCCCCNc1cc(OC(=O)c2ccccc2)cc2cccnc12 | 76.6% | 97.2% | 53.6% | 80.8% | 134% | 44.5% | 104% | 81.3%
7 | CC1(C)CC[C@]2(C(=O)Nc3ccccn3)CC[C@]3(C)C(=CC[C@@H]4[C@@]5(C)C/C(=C/c6ccncc6)C(=O)C(C)(C)[C@@H]5CC[C@]43C)[C@@H]2C1 | 13.3% | 35.7% | 14.8% | 20% | 21.7% | -1.02% (active) | 25% | -6.73% (active)
8 | Cc1cc(C)c(NC(=O)c2sc3nc4c(cc3c2N)CCCC4)c(C)c1 | 36.2% | 56.4% | -13.6% (active) | 30.5% | 23.7% | 29.9% | 87.6% | 34.9%
9 | COc1cc2c(cc1-c1c(C)noc1C)ncc1nc(C3CC3)n([C@H](C)COC(F)F)c12 | 32.7% | 71.6% | 44.3% | 62.7% | 21.7% | 37% | 57.3% | 51.5%
10 | COc1cc2[nH]c(C(=O)c3cc(OC)c(OC)c(OC)c3)c(N)c2cc1C#CCO | 56% | 54% | -27.1% (active) | 16.9% | 10.1% | 10% | 13.5% | 10.8%
11 | Cn1c2c(Cl)c(Cl)ccc2c2c(C#N)c[nH]c(=O)c21 | 102% | 120% | 115% | 106% | 96.5% | 92.7% | 97.2% | 111%
12 | COc1ccc2nc(-c3cc(-c4cc(OC)c(OC)c(OC)c4)n[nH]3)[nH]c2c1 | -31.2% (active) | 3.56% (active) | -25.4% (active) | 21% | -6.38% (active) | 12.7% | 49.6% | -30% (active)
13 | N=c1ccc2nc3c(cc(N)c4ccccc43)oc-2c1 | -80.1% (active) | -13.2% (active) | -86.1% (active) | -79.6% (active) | -62.3% (active) | -96.1% (active) | -96.8% (active) | -94.9% (active)
14 | Nc1nc2c3ccncc3cc(-c3cccc(Cl)c3)c2c2cnccc12 | 32% | 37% | 66.8% | 36.5% | 33.4% | 5.95% (active) | 74.9% | 46.2%
15 | N#CC1C(=N)Cc2ccccc2-c2ccccc21 (stereo not given) | 60.9% | 41.5% | -23.8% (active) | 19.2% | 31.4% | 33.1% | 86.8% | 18%
16 | C[Si](C)(C)Cc1ccccc1 | 113% | 110% | 113% | 107% | 105% | 107% | 114% | 108%
17 | COc1ccc2nc(-c3c(-c4ccccc4)nc4ncccn34)[nH]c2c1 | 82.1% | 110% | 104% | 108% | 96.6% | 97.1% | 101% | 111%
18 | Oc1ccc(Nc2ccccc2)cc1 | 91.7% | 74% | 75.8% | 88.7% | 89.2% | 99.2% | 107% | 79.1%
19 | N#CCCCCCn1c2ccccc2c2c3[nH]c(=O)[nH]c(=O)c3c3c4ccccc4n(CCCCCC#N)c3c21 | 22.9% | 32% | 36.8% | 61.4% | 45.3% | 28.2% | 53.8% | 23.8%
20 | C=C1C(=O)O[C@H]2[C@H]1CC/C(Cn1cc(-c3ccc(F)cc3)nn1)=C\CC[C@@]1(C)O[C@@H]21 | -48.1% (active) | 43.5% | -31.4% (active) | -40.6% (active) | -55.6% (active) | -86% (active) | -11.6% (active) | 54.6%
21 | COc1ccc(/C=C(\C#N)c2cc3ccccc3n2C(C)=O)cc1 | 78.5% | 82.6% | 9.69% (active) | 59.5% | 53.7% | 81.1% | 81.2% | 57.1%
22 | Cc1cc(C=O)c(C)c2c1[nH]c1ccccc12 | 101% | 89% | 116% | 101% | 85.4% | 90.5% | 106% | 108%
23 | CC(c1ccccc1)N1C(=O)C(C2SC(=S)N(C(C)c3ccccc3)C2=O)SC1=S (stereo not given) | 73.2% | 89.5% | 57.2% | 54.7% | 25.8% | 57% | 107% | 67.9%
24 | O=C1c2cccc3cccc(c23)C(=O)N1CC#Cc1ccc2c3c(cccc13)C(=O)N(CCN1CCNCC1)C2=O | 38.3% | 101% | 105% | 28.3% | -43.9% (active) | -64.1% (active) | 104% | 98.9%
25 | CSc1ccc(N(C)c2nc(C)nc3c2CCC3)cc1 | 64.5% | 23.6% | -12.8% (active) | 28.1% | 16% | 0.112% (active) | 8.45% (active) | 8.57% (active)
26 | Nc1ncnc2nc(Br)[nH]c12 | 89.4% | 95.6% | 104% | 106% | 99.9% | 92.4% | 109% | 102%
27 | Cn1cc(-c2csc(-c3cn(CCCN4CCCCC4)c4ccccc34)n2)c2cccnc21 | 92.5% | 72.7% | -87.7% (active) | -65.3% (active) | -77.2% (active) | -95% (active) | 99% | -62.8% (active)
28 | CN(C)c1ccc(N=C2C=CC(=O)C=C2)cc1 | 60.6% | 31.3% | 74.5% | 96.3% | 72.3% | 74.3% | 94.3% | 97.1%
29 | N#Cc1c(-c2ccco2)nc2c(c(-c3ccccc3)nn2-c2ccccc2)c1-c1ccc(O)cc1 | 18.5% | 64.7% | 62.1% | 48% | 47.3% | 36.9% | 91.5% | 43%
30 | CCN1CCN(C(=O)[C@]23CC[C@@H](C)[C@H](C)[C@H]2C2=CC[C@@H]4[C@@]5(C)C/C(=C/c6cccc(OC)c6OC)C(=O)C(C)(C)[C@@H]5CC[C@@]4(C)[C@]2(C)CC3)CC1 | 18.2% | 55% | 43.4% | 33.3% | 12.2% | 17.9% | 44.6% | 32.7%
